The source of these data is PubChem BioAssay.

A number with no mark means an inactive call. Some of the results follow. Active and inactive are the calls of the source.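 The calls were made as follows, unless noted: active = mean inhibition across replicates above the hit cutoff set by the earlier primary screen (cut at about 15% in these data); inactive = the rest.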

Usually inhibition stands for the relative decrease from the control value, in per cent.

Assay [1] concerns the target Platelet-activating factor acetylhydrolase (Homo sapiens) (UniProt Q13093). Nature of the assay: inhibition of plasma PAF acetylhydrolase – biochemical, fluorescence polarization, human, confirmation (AID 463230;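 active = mean inhibition of the triplicate above the hit cutoff set for the earlier primary screen, cut at about 25% in these data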;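 also: 0% = enzyme with DMSO and 100% = wells lacking pPAFAH enzyme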). Conditions: recombinant pPAFAH, FP-Rh probe fluorescence polarization; at 3.39 µM; stronger effect = higher value.
For assay [2], the target named is Insulin-degrading enzyme (Homo sapiens) (UniProt P14735). Kind of assay: cellular IDE Abeta-cleavage inhibition – fluorescence polarization, HEK cells, FAbetaB substrate, confirmation (AID 435028;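 active = mean inhibition across triplicate wells above the cutoff set by the earlier primary insulin-degrading enzyme screen, cut at about 16% in these data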;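 also: 0% = DMSO wells and 100% = 60 µM reference IDE inhibitor Ii1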). Conditions: at 5.59 µM, stronger effect = higher value. In general terms: In fluorescence polarisation assays a small probe gives low polarisation when free and higher when bound to something large.

A short description of assay [3]: HEK cell viability loss – luminescence, cytotoxicity control for IDE inhibitor project (AID 449730; in the data active = inhibition above about 22%;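 also: 0% = vehicle wells and 100% = reference cytotoxic drug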). The note with it: HEK293 cytotoxicity, ATP luminescence; at 5.59 µM; stronger effect = higher value.
Assay [4] has as its target Toll-like receptor 9 (Homo sapiens) (UniProt Q9NR96). Nature of the assay: disruptors of TLR9 binding to MyD88 – cell-based, CHO, BLA complementation, fluorescence, triplicate, confirmation (AID 540250;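 active = mean inhibition across three repeats above about 21% taken from the earlier screen, limit read from the data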;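 also: blue over green emission ratio reports constitutive TLR9 MyD88 association via BLA complementation; 0% = DMSO vehicle wells and 100% = clavulanate BLA inhibitor wells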). Conditions: CCF4 FRET ratio, at 4.98 µM, stronger effect = higher value.
Assay [5] in a line: BLA reporter readout interference – cell-based, fluorescence, artefact control for TLR9-MyD88 binding inhibitor project (AID 540251;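 active = mean inhibition above a 50% cutoff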;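 also: counterscreen of TLR9-MyD88 hits on CMV-driven BLA in CHO-K1 cells; 0% = DMSO alone and 100% = clavulanate blocking BLA; higher means less blue over green ratio so more BLA blockade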). Conditions: CHO-BLA cells, CCF4 FRET ratio, at 4.98 µM, stronger effect = higher value.
Assay [6] can be described thus: CHO cell viability loss – luminescence, single concentration, cytotoxicity control for TLR9-MyD88 binding inhibitor project (AID 588336; in the data active = inhibition above about 11%). Conditions: TLR9-MyD88 CHO cells cytotoxicity, at 4.98 µM, stronger effect = higher value.
In assay [7] the target is Receptor-interacting serine/threonine-protein kinase 2 (Homo sapiens) (UniProt O43353). Nature of the assay: inhibitors of RIPK2 association with NOD2 – fluorescence, CHO cells, BLA complementation, triplicate, confirmation (AID 624370;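 active = mean inhibition across replicates above a set limit taken from the earlier primary screen, cut at about 21% in these data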;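 also: 0% = DMSO-only wells and the high end = clavulanate BLA-blocked wells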). The note with it: CCF4 FRET, at 4.98 µM, stronger effect = higher value.
A short description of assay [8]: BLA reporter readout interference – cell-based, CHO-K1 CMV-bla, CCF4 FRET, fluorescence, artefact control for NOD2-RIPK2 interaction inhibitor project, confirmation (AID 624371;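 active = mean inhibition above the low-control mean inhibition plus three low-control SD, cut at about 11% in these data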;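 also: 0% = DMSO only wells and 100% = clavulanate high control wells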). The note with it: CCF4 FRET ratio, counterscreen, at 4.98 µM, stronger effect = higher value. (In general: Counterscreens check selectivity or assay interference.)
The target in assay [9] is Protein-arginine deiminase type-4 (Homo sapiens) (UniProt Q9UM07). Kind of assay: protein arginine deiminase 4 blockade, retest – biochemical, fluorescence polarization, confirmation (AID 488796).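 Also: inhibitors block active-site labeling by the probe so polarization falls; 0% = PAD4 with probe and DMSO and 100% = probe without PAD4 enzyme.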 The note with it: recombinant PAD4, RCA probe fluorescence polarization; at 6.36 µM; stronger effect = higher value.
In assay [10] the target is Nuclear receptor coactivator 3 (Homo sapiens) (UniProt Q9Y6Q9). Kind of assay: NCOA3 GAL4-fusion reporter inhibition – cell-based, luminescence, quadruplicate, confirmation (AID 588792;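 active = mean inhibition over 43.08%, the solvent-only control mean plus 3 SD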;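 also: 0% = DMSO treated cells and 100% = gossypol at 36 µM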). The note with it: HEK293 GAL4-SRC3 luciferase reporter, at 3.6 µM, stronger effect = higher value.
Assay [11] concerns transactivating tegument protein VP16 (Human herpesvirus 1), Gal4-VP16 luciferase reporter. Nature of the assay: repression of VP16-driven luciferase reporter – cell-based, luminescence, high throughput, counter-screen for SRC3 inhibitor project (AID 588794; in the data active = inhibition above about 30%). The note with it: mammalian cells, at 3.6 µM, stronger effect = higher value.
The test system of assay [12] is transactivating tegument protein VP16 (Human herpesvirus 1). Kind of assay: compounds suppressing VP16-driven luciferase signal – cell-based, luminescence, single concentration, counter-screen for SRC2 inhibitor project (AID 652007; in the data active = inhibition above about 36%). Conditions: cell-based VP16 transactivation luciferase reporter, at 8.9 µM, stronger effect = higher value.
The target in assay [13] is Nuclear receptor coactivator 2 (Homo sapiens) (UniProt Q15596). Kind of assay: inhibition of GAL4-SRC2 driven luciferase expression – cell-based, luminescence, HEK293, triplicate, confirmation (AID 652008;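 active = mean inhibition above 46.5%, the solvent-only control mean plus 3 SD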;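 also: 0% = DMSO-treated cells and 100% = Gossypol at 36 µM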). The note with it: HEK293 GAL4-SRC2 luciferase reporter, at 8.9 µM, stronger effect = higher value. (In a reporter assay the amount or activity of a reporter protein is the signal.)

Assay [14] is described as follows: VP16-driven transactivation reporter suppression – cell-based, luminescence, HEK293, counter-screen for COUP-TFII antagonist project (AID 687007; in the data active = inhibition above about 13%). The note with it: HEK293 Gal4-VP16 luciferase reporter, at 8.5 µM, stronger effect = higher value.
Assay [15] deals with COUP transcription factor 2 (Homo sapiens) (UniProt P24468). Kind of assay: retest of COUP-TFII reporter suppressors – cell-based, luciferase reporter, HEK293, triplicate, confirmation (AID 687008;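 active = mean inhibition over three repeats above a set limit taken from the earlier primary screen, cut at about 38% in these data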;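 also: 100% = cells given the luciferase reporter alone without the COUP-TF2 vector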). Conditions: HEK293 NGFI-A luciferase reporter, luminescence; at 8.5 µM; stronger effect = higher value.
Assay [16] deals with Photoreceptor-specific nuclear receptor (Homo sapiens) (UniProt Q9Y5X4). Nature of the assay: retest of NR2E3-NCOR disrupting agonists – cell-based, luminescence, CHO-S two-hybrid, confirmation (AID 624378;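 active = average inhibition above a cutoff equal to the mean inhibition of all tested compounds plus one SD, cut at about 70% in these data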;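 also: 0% = DMSO in NR2E3 cells and 100% = DMSO in cells lacking NR2E3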). Conditions: CHO-S mammalian two-hybrid NR2E3-NCOR, luciferase luminescence; at 3.98 µM; stronger effect = higher value.
Assay [17] in a line: nonselective effects on VP16 transactivation – cell-based, luminescence, CHO-S, high throughput, counter-screen for NR2E3 agonist project, confirmation (AID 624379;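 active = mean inhibition above a cutoff equal to the average over all tested compounds plus one standard deviation, cut at about 70% in these data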;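 also: 0% = DMSO with VP16-transfected cells and 100% = DMSO with cells lacking VP16; higher means less reporter light so more repression of VP16 activity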). The note with it: CHO-S GAL4-VP16 luciferase reporter, at 3.98 µM, stronger effect = higher value.
In assay [18] the target is (Lyso)-N-acylphosphatidylethanolamine lipase (Mus musculus) (UniProt Q8VD66). Kind of assay: mouse ABHD4 hydrolase blockers, triplicate – biochemical, fluorescence polarization, confirmation (AID 720658;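 active = mean inhibition across replicates above the hit cutoff set in the primary screen, cut at about 30% in these data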;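 also: 0% = wild-type ABHD4 with DMSO and 100% = catalytically dead S159A mutant with DMSO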). Conditions: purified mABHD4, FP-Rh probe fluorescence polarization; at 8.92 µM; stronger effect = higher value.
Assay [19] addresses Serine protease HTRA1 (Homo sapiens) (UniProt Q92743). Nature of the assay: confirming inhibition of human HTRA1 – biochemical, fluorescence polarization, confirmation (AID 540248;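 active = mean inhibition over three repeats above a set limit taken from the earlier primary screen, cut at about 37% in these data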;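 also: 0% = HTRA1 with DMSO and 100% = wells lacking HTRA1; inhibitors block probe binding so polarization drops and inhibition rises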). The note with it: recombinant HTRA1, FP-rhodamine activity-based probe, at 5.96 µM, stronger effect = higher value.
Assay [20] is described as follows: BSA probe fluorescence interference – biochemical, TAMRA-labeled BSA, counter-screen for TCR-CD3 interaction inhibitor project (AID 652035; in the data active = inhibition above about 23%;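 also: 0% = buffer low control and 100% = reference high control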). Conditions: TAMRA-labeled BSA probe fluorescence counterscreen; at 9.4 µM; stronger effect = higher value.
Assay [21] concerns T-cell receptor (TCR)-CD3 interaction, human. Kind of assay: blockers of TCR binding to CD3 – biochemical, fluorescence, TAMRA-labeled TCR probe, confirmation (AID 652036; in the data active = inhibition above about 19%). Conditions: TAMRA-labeled TCR probe fluorescence binding assay; at 9.4 µM; stronger effect = higher value.

Protein-arginine deiminase type-4 (Homo sapiens), sequence (Q9UM07 whole entry, looked up, the tested form may be a part): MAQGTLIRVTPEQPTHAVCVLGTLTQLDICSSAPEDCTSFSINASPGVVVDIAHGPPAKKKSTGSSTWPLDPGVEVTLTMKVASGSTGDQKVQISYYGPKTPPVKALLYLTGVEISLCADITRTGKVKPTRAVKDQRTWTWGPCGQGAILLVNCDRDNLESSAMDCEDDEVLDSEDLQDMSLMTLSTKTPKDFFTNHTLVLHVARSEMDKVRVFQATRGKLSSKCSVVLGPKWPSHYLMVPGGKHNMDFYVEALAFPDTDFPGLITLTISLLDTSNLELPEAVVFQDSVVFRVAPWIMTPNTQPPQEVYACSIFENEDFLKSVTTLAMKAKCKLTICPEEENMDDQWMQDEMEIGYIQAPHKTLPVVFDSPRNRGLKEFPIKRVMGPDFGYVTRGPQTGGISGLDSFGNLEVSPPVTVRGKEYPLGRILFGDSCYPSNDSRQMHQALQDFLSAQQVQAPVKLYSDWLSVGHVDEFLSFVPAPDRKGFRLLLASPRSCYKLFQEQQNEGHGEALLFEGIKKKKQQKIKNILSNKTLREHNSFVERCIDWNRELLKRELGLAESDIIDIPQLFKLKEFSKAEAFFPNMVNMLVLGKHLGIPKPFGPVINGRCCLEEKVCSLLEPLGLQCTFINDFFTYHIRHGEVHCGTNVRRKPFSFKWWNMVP
Platelet-activating factor acetylhydrolase (Homo sapiens), sequence (Q13093 whole entry, looked up): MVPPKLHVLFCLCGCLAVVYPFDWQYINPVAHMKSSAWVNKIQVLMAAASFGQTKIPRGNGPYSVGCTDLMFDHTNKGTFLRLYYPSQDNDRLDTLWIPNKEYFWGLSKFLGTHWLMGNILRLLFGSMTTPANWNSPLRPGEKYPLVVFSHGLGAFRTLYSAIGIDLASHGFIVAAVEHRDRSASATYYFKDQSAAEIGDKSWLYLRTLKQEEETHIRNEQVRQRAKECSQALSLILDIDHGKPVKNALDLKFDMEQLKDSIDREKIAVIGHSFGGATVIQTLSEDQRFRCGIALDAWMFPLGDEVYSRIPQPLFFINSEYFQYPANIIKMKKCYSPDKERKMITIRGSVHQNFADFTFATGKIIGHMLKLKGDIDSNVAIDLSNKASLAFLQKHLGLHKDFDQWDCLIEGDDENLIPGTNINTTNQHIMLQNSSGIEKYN
Insulin-degrading enzyme (Homo sapiens), sequence (P14735 whole entry, looked up): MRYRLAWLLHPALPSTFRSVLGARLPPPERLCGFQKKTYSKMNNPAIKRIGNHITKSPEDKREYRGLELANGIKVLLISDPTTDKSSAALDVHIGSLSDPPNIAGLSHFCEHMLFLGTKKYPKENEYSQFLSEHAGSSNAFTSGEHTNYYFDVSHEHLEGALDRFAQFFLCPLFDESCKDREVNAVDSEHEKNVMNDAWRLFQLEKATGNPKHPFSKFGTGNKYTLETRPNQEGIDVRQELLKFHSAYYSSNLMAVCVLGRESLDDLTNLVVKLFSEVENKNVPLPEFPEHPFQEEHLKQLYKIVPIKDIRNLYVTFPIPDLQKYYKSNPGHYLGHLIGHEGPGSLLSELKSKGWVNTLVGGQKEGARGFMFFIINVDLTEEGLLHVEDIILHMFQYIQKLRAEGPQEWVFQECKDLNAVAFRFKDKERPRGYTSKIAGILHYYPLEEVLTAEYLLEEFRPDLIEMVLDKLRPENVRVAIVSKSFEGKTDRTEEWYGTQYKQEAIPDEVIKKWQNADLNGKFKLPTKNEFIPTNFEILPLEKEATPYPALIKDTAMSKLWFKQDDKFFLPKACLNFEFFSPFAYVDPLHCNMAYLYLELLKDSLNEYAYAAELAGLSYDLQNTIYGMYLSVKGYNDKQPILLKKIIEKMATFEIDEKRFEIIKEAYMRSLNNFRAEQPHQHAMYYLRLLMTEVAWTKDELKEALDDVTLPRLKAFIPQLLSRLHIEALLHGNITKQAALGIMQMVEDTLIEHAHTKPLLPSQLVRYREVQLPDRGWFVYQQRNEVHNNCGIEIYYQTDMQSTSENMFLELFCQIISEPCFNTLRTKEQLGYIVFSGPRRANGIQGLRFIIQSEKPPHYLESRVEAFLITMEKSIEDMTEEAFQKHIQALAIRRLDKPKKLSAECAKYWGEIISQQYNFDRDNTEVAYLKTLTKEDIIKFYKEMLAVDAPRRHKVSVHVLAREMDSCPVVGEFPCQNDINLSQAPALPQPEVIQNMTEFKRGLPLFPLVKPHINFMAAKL
(Lyso)-N-acylphosphatidylethanolamine lipase (Mus musculus), sequence (Q8VD66 whole entry, looked up): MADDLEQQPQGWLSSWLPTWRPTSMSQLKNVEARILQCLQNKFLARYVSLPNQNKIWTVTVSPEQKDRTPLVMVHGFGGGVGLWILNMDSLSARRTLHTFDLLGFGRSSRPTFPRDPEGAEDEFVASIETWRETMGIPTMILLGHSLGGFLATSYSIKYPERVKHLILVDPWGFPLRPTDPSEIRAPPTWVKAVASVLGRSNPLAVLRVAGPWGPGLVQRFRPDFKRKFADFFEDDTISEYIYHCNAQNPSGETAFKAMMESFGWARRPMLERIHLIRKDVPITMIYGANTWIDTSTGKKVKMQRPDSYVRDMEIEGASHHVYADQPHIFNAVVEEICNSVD
Nuclear receptor coactivator 2 (Homo sapiens), sequence (Q15596 whole entry, looked up, the tested form may be a part): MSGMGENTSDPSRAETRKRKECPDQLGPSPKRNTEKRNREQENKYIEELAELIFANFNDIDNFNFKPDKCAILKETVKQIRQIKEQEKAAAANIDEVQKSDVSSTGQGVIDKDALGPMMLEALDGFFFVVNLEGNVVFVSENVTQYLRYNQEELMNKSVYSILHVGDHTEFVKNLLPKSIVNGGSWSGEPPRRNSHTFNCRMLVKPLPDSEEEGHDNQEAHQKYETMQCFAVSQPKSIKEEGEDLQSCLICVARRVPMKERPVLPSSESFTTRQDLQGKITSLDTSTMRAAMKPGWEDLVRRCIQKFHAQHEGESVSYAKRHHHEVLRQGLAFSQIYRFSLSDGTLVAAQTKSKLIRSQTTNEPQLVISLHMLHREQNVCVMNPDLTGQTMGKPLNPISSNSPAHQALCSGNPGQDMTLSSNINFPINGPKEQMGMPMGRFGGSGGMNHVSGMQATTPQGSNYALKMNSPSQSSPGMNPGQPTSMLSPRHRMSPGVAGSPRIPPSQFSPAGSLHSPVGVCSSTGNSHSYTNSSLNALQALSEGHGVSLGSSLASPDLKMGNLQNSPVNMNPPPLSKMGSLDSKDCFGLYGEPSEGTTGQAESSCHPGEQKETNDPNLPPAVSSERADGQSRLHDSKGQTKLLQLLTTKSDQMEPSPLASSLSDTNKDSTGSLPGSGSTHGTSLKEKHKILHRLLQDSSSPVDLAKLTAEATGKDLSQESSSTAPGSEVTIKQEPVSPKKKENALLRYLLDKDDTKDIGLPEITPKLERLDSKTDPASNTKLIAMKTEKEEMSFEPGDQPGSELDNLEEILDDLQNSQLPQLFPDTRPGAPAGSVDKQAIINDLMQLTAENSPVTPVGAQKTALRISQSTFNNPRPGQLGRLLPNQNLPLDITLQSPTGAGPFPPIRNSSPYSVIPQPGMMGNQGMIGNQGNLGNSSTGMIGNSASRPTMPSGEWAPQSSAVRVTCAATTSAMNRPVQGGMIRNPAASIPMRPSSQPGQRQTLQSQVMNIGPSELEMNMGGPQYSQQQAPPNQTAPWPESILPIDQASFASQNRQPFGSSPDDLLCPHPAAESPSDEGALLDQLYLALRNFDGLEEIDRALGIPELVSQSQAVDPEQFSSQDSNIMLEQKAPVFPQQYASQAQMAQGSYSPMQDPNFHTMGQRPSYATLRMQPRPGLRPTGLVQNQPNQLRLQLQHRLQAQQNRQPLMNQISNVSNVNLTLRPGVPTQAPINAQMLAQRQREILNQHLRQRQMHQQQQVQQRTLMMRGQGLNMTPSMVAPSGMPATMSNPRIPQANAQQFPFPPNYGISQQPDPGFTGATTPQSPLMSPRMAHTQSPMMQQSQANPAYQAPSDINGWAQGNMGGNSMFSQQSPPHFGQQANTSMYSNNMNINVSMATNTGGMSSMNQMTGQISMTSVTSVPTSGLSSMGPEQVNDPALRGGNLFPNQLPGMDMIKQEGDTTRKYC
COUP transcription factor 2 (Homo sapiens), sequence (P24468 whole entry, looked up): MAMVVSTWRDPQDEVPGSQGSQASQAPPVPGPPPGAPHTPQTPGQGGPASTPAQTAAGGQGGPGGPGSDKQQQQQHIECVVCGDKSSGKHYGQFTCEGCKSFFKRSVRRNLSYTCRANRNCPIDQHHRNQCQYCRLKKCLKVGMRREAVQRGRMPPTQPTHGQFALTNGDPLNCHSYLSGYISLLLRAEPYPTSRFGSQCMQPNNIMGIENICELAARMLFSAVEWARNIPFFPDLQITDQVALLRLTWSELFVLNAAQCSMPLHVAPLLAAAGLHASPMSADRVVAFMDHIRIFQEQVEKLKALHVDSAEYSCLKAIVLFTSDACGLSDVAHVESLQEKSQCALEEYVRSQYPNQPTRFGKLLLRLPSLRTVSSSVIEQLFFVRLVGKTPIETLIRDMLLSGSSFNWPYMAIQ
Photoreceptor-specific nuclear receptor (Homo sapiens), sequence (Q9Y5X4 whole entry, looked up): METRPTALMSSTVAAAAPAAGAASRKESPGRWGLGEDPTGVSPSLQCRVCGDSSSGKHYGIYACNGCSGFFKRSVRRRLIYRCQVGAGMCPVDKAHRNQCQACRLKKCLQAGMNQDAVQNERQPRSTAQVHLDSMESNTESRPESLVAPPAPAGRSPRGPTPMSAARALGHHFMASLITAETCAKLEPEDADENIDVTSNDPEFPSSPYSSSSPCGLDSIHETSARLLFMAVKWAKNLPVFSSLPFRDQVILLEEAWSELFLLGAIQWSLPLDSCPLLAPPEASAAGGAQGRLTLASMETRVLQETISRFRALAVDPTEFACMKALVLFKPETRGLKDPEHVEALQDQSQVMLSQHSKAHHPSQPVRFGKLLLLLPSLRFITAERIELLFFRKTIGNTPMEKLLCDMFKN

`COc1cc(C2CC(=O)N3CN(Cc4ccccc4)CSC3=C2C#N)ccc1OCc1ccccc1` (configuration not stated): the inhibition in [1] was 14.2%.

Consider `COc1cc(/C=C(\C#N)c2nc3c(s2)CC(C)CC3)ccc1O` (configuration not stated), for which the inhibition in assay [2] was 161% (active); in assay [3] it was 11.3%; in [4] it was 7.82%; in assay [5], 17%; in assay [6], 0.65%; in [7] it was 29.5% (active). The inhibition in [8] was 39.6% (active).

For the compound `O=C(O)C(c1ccccc1)N1C(=O)/C(=C\c2ccc(-c3cccc(Cl)c3)o2)SC1=S` (configuration not stated), the inhibition in assay [1] was 55.4% (active).

As to `O=C(Nc1nc(-c2ccco2)c(-c2ccco2)s1)c1ccco1`, in [1], the inhibition was 17.3%.

As to `COc1ccc(C(=O)NC(=S)Nc2ccccc2N2CCN(S(C)(=O)=O)CC2)cc1OC`, in [1], the inhibition is -1.51%.

Take `COc1ccc(C(=O)Nc2nc(-c3ccc(S(=O)(=O)N4CCOCC4)cc3)cs2)cc1`: the inhibition in assay [2] is 3.32%; in [3] it was 68.2% (active); in assay [9], 18.9% (active); in [10], -12.4%; in [11], -5.9%; in [12], 16.2%. Moreover, the inhibition is 21.5% in [13], -11.1% in [14] and 40.2% (active) in assay [15].

In the case of `Cc1ccccc1-n1c(SCC(=O)Nc2cccc3ccccc23)nc(O)cc1=O`, the inhibition in assay [1] is 4.9%.

Take `Fc1ccc2[nH]c3c(N4CCSCC4)ncnc3c2c1`: the inhibition in [2] is 7.91%; in assay [3] it was 49.2% (active); in assay [16], 84.4% (active); in assay [17], 63.2%; in assay [14] it was 4.31%; in assay [15], 48% (active).

On to `CCOc1[nH]n(-c2ccc(Cl)cc2)c(=O)c1C=Nc1ccc(O)cc1`, for which the inhibition in [9] was 6.04%; in [18], -0.05%.

Consider `Cc1cc(/C=N/Nc2ccc([N+](=O)[O-])cn2)c(C)n1-c1cccc(C(=O)O)c1`, for which the inhibition in assay [1] was 11.7%; in assay [19], 30.7%; in assay [18], 74.5% (active).

Consider `Cc1ccc(C(=O)CSc2nc3ccccc3c(=O)n2N)o1`, for which, in assay [9], the inhibition was 1.81%.

For `CCCCNC(=O)Nc1c(C)cc(SC#N)cc1C`, the inhibition in assay [9] is 35.6% (active).

For the compound `Cc1cc(O)ccc1-c1cnc2ccccc2n1`, the inhibition in [9] is 29.1% (active).

Consider `O=c1[nH]n(-c2ccc([N+](=O)[O-])cc2)c(=O)c2ccccc12`, for which the inhibition in assay [9] is 25.3% (active); in assay [20], 59.3% (active); in assay [21], 46% (active); in assay [18], 43.2% (active).

Turning to `Cc1nn(-c2ccccc2)c(C)c1NC(=O)COc1ccc(Cl)cc1Cl`, the inhibition in [9] was 5.05%; in assay [12] it was -8.62%; in [13], 16.2%.
